Cruzain inh noDet – blocks cruzain activity in detergent-free assay; P25779; purified cruzain, Z-FR-AMC fluorescence, no detergent; Potency, µM, usual class: inhibitors; 2.3% of 200,000 active; AID 1476; also: nearly all actives have a fitted effect of over 40% in size
Target sequence (P25779 123-467 limits assumed): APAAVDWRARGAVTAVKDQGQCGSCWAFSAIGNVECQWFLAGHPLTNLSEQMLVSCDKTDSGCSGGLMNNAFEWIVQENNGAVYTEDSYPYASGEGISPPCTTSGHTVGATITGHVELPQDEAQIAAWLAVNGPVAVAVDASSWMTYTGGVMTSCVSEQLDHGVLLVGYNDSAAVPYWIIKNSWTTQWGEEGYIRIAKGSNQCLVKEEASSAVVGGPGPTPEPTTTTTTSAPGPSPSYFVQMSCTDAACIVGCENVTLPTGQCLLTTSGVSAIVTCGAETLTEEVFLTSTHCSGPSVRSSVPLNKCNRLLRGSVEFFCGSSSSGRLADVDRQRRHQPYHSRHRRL
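Purified cruzain at 1.5 nM, pre-incubated 15 min with compound at room temperature in 100 mM sodium acetate pH 5.5, 5 mM DTT, 0.00005% Triton X-100. Reaction started with 2 uM Z-FR-AMC; AMC fluorescence increase over 60 s gives rate.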
Cruzain inh Det – inhibitors of Trypanosoma cruzi cruzain with detergent; P25779; 0.43% of 200,000 active; Potency, µM, actives largely listed as inhibitors; purified cruzain, Z-FR-AMC fluorescence, 0.01% Triton; also: nearly all actives have a fitted effect of over 40% in size
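In this qHTS format, compounds are incubated with 1.5 nM cruzain for 15 min at room temperature before 2 uM Z-FR-AMC is added. Release of AMC is followed at 360/450 nm, and progress is taken as the 60 s fluorescence difference.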
Hits are given with their value. An excerpt weighted towards active compounds, which were near 2.4% of everything screened. Calls follow the shape of the dose curve; as a rule, active = well fitted curve in the direction sought with a large enough effect; inconclusive = small, poorly fitted or top-dose-only effect, or another doubt; inactive = no such curve, though single readings can be large; an effect the other way counts as inactive or inconclusive.

How did Cc1n[nH]c(C)c1S(=O)(=O)N(CC(=O)Nc1ccc(C(F)(F)F)cc1)c1ccc(C(C)C)cc1 do in these assays?
Cruzain inh noDet: inactive; Cruzain inh Det: inactive

How did CCC(=O)N1c2ccc(S(=O)(=O)N(CCO)Cc3ccccc3)cc2CC1C (configuration not stated) do in these assays?
Cruzain inh noDet: inactive; Cruzain inh Det: inactive

How did N#CCCn1c(SCC(=O)c2c[nH]c3ccccc23)nc2ccccc21 do in these assays?
Cruzain inh noDet: inconclusive; Cruzain inh Det: inactive

How did O=C(NCc1ccc(Cl)cc1)c1ccc2c(c1)NC(=O)C(CS(=O)(=O)Cc1ccccc1Cl)N2 (configuration not stated) do in these assays?
Cruzain inh noDet: 25µM; Cruzain inh Det: inactive

What do the screens show for `O=C(CSc1oc(-c2ccccc2)nc1S(=O)(=O)c1ccc(Br)cc1)c1ccccc1`?
Cruzain inh noDet: 13µM; Cruzain inh Det: inactive

How did CN(CCC#N)C(=O)Cn1nc(Cc2ccncc2)c2ccccc2c1=O do in these assays?
Cruzain inh noDet: inactive; Cruzain inh Det: inactive

What do the screens show for `COc1ccc2cc3cc(C(=O)NCCN4CCN(Cc5ccccc5)CC4)oc3nc2c1`?
Cruzain inh noDet: inactive; Cruzain inh Det: inconclusive

How did COc1ccc(S(=O)(=O)N2CCCCC2)cc1C(=O)Nc1cccc(C(F)(F)F)c1 do in these assays?
Cruzain inh noDet: inactive; Cruzain inh Det: inactive

How did COc1ccc(OC)c(Nc2nc(-c3sc(N)nc3C)cs2)c1 do in these assays?
Cruzain inh noDet: 25µM; Cruzain inh Det: inconclusive

What do the screens show for `O=C(c1ccc(Cl)cc1)N1CCC(c2nc3ccccc3o2)CC1`?
Cruzain inh noDet: inactive; Cruzain inh Det: inactive

Results for CCOC(=O)c1c(NC(=O)c2ccccc2Br)sc2c1CCc1ccccc1-2 ?
Cruzain inh noDet: 16µM; Cruzain inh Det: inactive

Results for O=S(=O)(Nc1nc2ccccc2[nH]1)c1ccc2ccccc2c1 ?
Cruzain inh noDet: inactive; Cruzain inh Det: inactive

What do the screens show for `CCN1/C(=C2\SC(=S)N(Cc3ccccc3)C2=O)Sc2ccccc21`?
Cruzain inh noDet: 10µM; Cruzain inh Det: inactive

How did CC(=O)c1cccc(N=C2C(=O)Nc3ccccc32)c1 do in these assays?
Cruzain inh noDet: inactive; Cruzain inh Det: inactive

How did CCCCCCc1cc2cc(S(=O)(=O)c3ccc(F)cc3)c(=O)oc2cc1O do in these assays?
Cruzain inh noDet: 25µM; Cruzain inh Det: inactive

What do the screens show for `O=C(NCc1ccc(Cl)cc1)c1ccc(Cn2cc(C(F)(F)F)ccc2=O)cc1`?
Cruzain inh noDet: inactive; Cruzain inh Det: inactive

What do the screens show for `O=C(CCSc1ccccc1)Nc1nc2c(s1)COc1ccccc1-2`?
Cruzain inh noDet: 31.6µM; Cruzain inh Det: inactive

How did CCn1c(C)cc(/C=C2\SC(=O)N(CC(=O)Nc3ccc(C)c(C)c3)C2=O)c1C do in these assays?
Cruzain inh noDet: 16µM; Cruzain inh Det: inactive

What do the screens show for `COc1ccccc1NC(=O)CN1C(=O)C2(SCC(=O)N2c2ccc(C)c(C)c2)c2ccccc21` (configuration not stated)?
Cruzain inh noDet: inactive; Cruzain inh Det: inactive

How did COc1ccc(-c2nc(NC(=O)c3ccc(OCC(=O)N4CCOCC4)c(OC)c3)sc2C)cc1 do in these assays?
Cruzain inh noDet: inconclusive; Cruzain inh Det: inactive

What do the screens show for `COc1ccc(C(=O)NC2c3ccccc3-c3ccccc32)cc1`?
Cruzain inh noDet: 20µM; Cruzain inh Det: inactive

What do the screens show for `COc1ccc(C(=O)CCC(=O)O)cc1`?
Cruzain inh noDet: inactive; Cruzain inh Det: inactive

Results for O=C(Nc1ccc(Cl)c(-c2nc3cc(Cl)ccc3o2)c1)c1cc2ccccc2o1 ?
Cruzain inh noDet: inconclusive; Cruzain inh Det: inactive

How did COc1ccc2c(c1)C1C=CCC1C(c1cc3c(cc1Br)OCO3)N2 (configuration not stated) do in these assays?
Cruzain inh noDet: 25µM; Cruzain inh Det: inactive

How did COC(=O)CC1=C(C(=O)OC)C2(C(=O)Nc3c(C)cccc32)C(C#N)=C(N)O1 (configuration not stated) do in these assays?
Cruzain inh noDet: inactive; Cruzain inh Det: inactive

What do the screens show for `CCc1nc2cccnc2n1-c1ccc(CC(=O)Nc2cccc(C)c2C)cc1`?
Cruzain inh noDet: inactive; Cruzain inh Det: 16µM

How did Cc1ccc(Nc2nnc(SCC(=O)Nc3ncc(S(=O)(=O)c4ccc([N+](=O)[O-])cc4)s3)s2)cc1 do in these assays?
Cruzain inh noDet: 7.9µM; Cruzain inh Det: inactive

Results for COc1ccc(Cn2c(-c3ccc(OC)cc3)nc3c(c(=O)c4ccccc4n3C)c2=O)cc1 ?
Cruzain inh noDet: inactive; Cruzain inh Det: inactive

What do the screens show for `Cc1ccc2nc(N(CCCN(C)C)C(=O)c3ccc4c(c3)CCCC4)sc2c1`?
Cruzain inh noDet: inactive; Cruzain inh Det: inactive

How did Cc1ccc(CN(Cc2ccco2)C(=O)c2oc3c(C)c(C)ccc3c2C)cc1 do in these assays?
Cruzain inh noDet: 25µM; Cruzain inh Det: inactive

Results for Cc1cc(C)c2oc(C(=O)N(Cc3ccc(F)cc3)C3CCS(=O)(=O)C3)cc(=O)c2c1 (configuration not stated) ?
Cruzain inh noDet: inactive; Cruzain inh Det: inactive

Results for O=C(CCCn1c(=O)[nH]c2ccccc2c1=O)NCc1ccccc1Cl ?
Cruzain inh noDet: inactive; Cruzain inh Det: inactive

Results for Cc1ccc2cccc(Oc3ncnc4sc(C)c(C)c34)c2n1 ?
Cruzain inh noDet: inactive; Cruzain inh Det: inactive

How did CCOC(=O)c1c(-c2ccc(OC)c(OC)c2)csc1NC(=O)c1ccc(C)cc1 do in these assays?
Cruzain inh noDet: inactive; Cruzain inh Det: inactive

What do the screens show for `O=C(COC(=O)/C=C/c1ccc(Cl)cc1)Nc1ccc2c(c1)OCCO2`?
Cruzain inh noDet: inactive; Cruzain inh Det: inactive

Results for O=C(NCCc1ccc(Cl)cc1)c1cc2c(s1)-c1ccccc1OC2 ?
Cruzain inh noDet: inconclusive; Cruzain inh Det: inactive

What do the screens show for `Cc1cc(C)cc(N=Cc2[nH]c3ccc(Br)c(Cl)c3c2O)c1`?
Cruzain inh noDet: 4µM; Cruzain inh Det: inactive

Results for COc1ccc(N2CCN(Cc3cc(=O)oc4ccc(C)cc34)CC2)cc1 ?
Cruzain inh noDet: inconclusive; Cruzain inh Det: inactive

How did CN(C)CCCCOc1cccc(Br)c1 do in these assays?
Cruzain inh noDet: inactive; Cruzain inh Det: inactive

How did COc1ccc(/C=N\NC(=O)COc2ccc(C(C)(C)C)cc2)cc1Cn1nc(C)cc1C do in these assays?
Cruzain inh noDet: 25µM; Cruzain inh Det: inactive

How did Cc1noc(C)c1-c1cncnc1N1CCN(C)CC1 do in these assays?
Cruzain inh noDet: inactive; Cruzain inh Det: inactive

How did COc1ccccc1-c1cc(C(=O)NCc2ccccc2)c2c(-c3ccc(C)cc3)[nH]nc2n1 do in these assays?
Cruzain inh noDet: inactive; Cruzain inh Det: inactive

What do the screens show for `COc1ccccc1C(=O)NNC(=S)NC(=O)c1sc2ccccc2c1Cl`?
Cruzain inh noDet: 10µM; Cruzain inh Det: inactive

What do the screens show for `Cc1c(Br)c([N+](=O)[O-])nn1CC(=O)Nc1sc2c(c1C(=O)OC(C)C)CCCC2`?
Cruzain inh noDet: 13µM; Cruzain inh Det: inactive

Results for COc1ccc(S(=O)(=O)n2nc(OC(=O)c3ccco3)cc2N)cc1 ?
Cruzain inh noDet: 20µM; Cruzain inh Det: 12.6µM

Source: PubChem (National Center for Advancing Translational Sciences (NCATS))
